Measured values taken from PubChem BioAssay (NCI).
About 79,000 compounds went through this panel and 15% of them were active in at least one assay; those are over-represented in the sample as a whole. Active and inactive are the calls of the source. No stated cut-off is given here; in the data, active means growth inhibition above about 70%; inactive means the rest.

Experiment: NCI Yeast Anticancer Drug Screen. Data for the rad50 strain (AID 155);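 further: 0% = growth of vehicle-only cultures of the same strain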
Conditions: S. cerevisiae rad50 strain growth inhibition; at 5.0 µM (retest, dose inferred, filed as 0.5); stronger effect = higher value
Procedure, shortened: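 DNA repair mutant yeast, compound exposure, growth read-out; inhibition is taken relative to vehicle.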

Row | Structure (SMILES) | growth inhibition
1 | Cc1cccc2c(C(O)CBr)cc(-c3ccc(Cl)cc3)nc12 (stereo not given) | 3% (inactive)
2 | CN(C)C[C@H]1CC[C@@H](CN(C)C)C1=O | 5% (inactive)
3 | CC1=C(SCCO)C(=O)c2ccccc2C1=O | 1% (inactive)
4 | COC(=O)CCNc1c2ccccc2nc2cccc([N+](=O)[O-])c12 | 95% (active)
5 | CC(/C=C/c1ccc2c(c1)OCO2)[N+](=O)[O-] (stereo not given) | 86% (active)
6 | COC(=O)C1=C(C)NC(C)=C(C(=O)OCCCN2CCC(c3ccccc3)(c3ccccc3)CC2)C1c1cccc([N+](=O)[O-])c1 (stereo not given) | 37% (inactive)
7 | CCOC(=O)c1cnc2c(C(F)(F)F)cccc2c1N=[N+]=[N-] | 15% (inactive)
8 | O=[N+]([O-])c1cc2no[n+]([O-])c2cc1N1CCCCC1 | 24% (inactive)
9 | COC(=O)c1ccc(NCC2=CC(=O)C=CC2=O)cc1O | 12% (inactive)
10 | CCCCCCCCNC(=O)C1=C(C)NC(C)=C(C(=O)NCCCCCCCC)C1 | 8% (inactive)
11 | S=C(Nc1ccc(Cl)c(Cl)c1)SCc1ccc2c(c1)OCO2 | 52% (inactive)
12 | O=S(=O)(CCCl)c1ccccc1Cl | -119% (inactive)
13 | Nc1ccccc1CC(O)C(=O)O (stereo not given) | -15% (inactive)
14 | CN(C)c1ccc(Sc2ccc3nc(N)nc(N)c3c2)cc1 | 41% (inactive)
15 | CC(C)C1=CCC2C(=C1)CCC1C(C)(C(=O)O)CCCC21C (stereo not given) (tested in a mixture with another compound) | 30% (inactive)
16 | Cc1ccc(S(=O)(=O)Oc2cc(Cl)c(Cl)cc2Cl)cc1 | 9% (inactive)
17 | CSC(=S)Nc1cc(C)ccn1 | 60% (inactive)
18 | CC(C)c1cc(C(C)C)c(O)c(C([O-])[O-])c1.CC(C)c1cc(C(C)C)c(O)c(C([O-])[O-])c1.CC(C)c1cc(C(C)C)c(O)c(C([OH2+])[OH2+])c1.CC(C)c1cc(C(C)C)c(O)c(C([OH2+])[OH2+])c1.[Cu+2].[Cu+2].[OH3+].[OH3+] | 5% (inactive)
19 | Cc1cc(I)ccc1N | 50% (inactive)
20 | CC(Br)C(=O)c1ccc2cc(Br)c3ccccc3c2c1 (stereo not given) | -3% (inactive)

Row | Structure (SMILES) | growth inhibition
21 | O=C(Nc1ccccc1)OCCc1ccc(Cl)c(Cl)c1 | 0% (inactive)
22 | O=Cc1cccc2ccc3ccccc3c12 | -102% (inactive)
23 | O=[N+]([O-])CC(SCc1ccccc1)c1ccc2c(c1)OCO2 (stereo not given) | 30% (inactive)
24 | CC1(Cl)CC(O)C2(CC1Br)C1(C)OC1C1OC1(Br)C2(C)C (stereo not given) | 12% (inactive)
25 | Cc1cc(O)cc(O)c1N=Nc1ccc([N+](=O)[O-])cc1 | 47% (inactive)
26 | CCCCCCCCCCCCCC[N+](C)(CC(=O)[O-])Cc1ccccc1 (stereo not given) | 8% (inactive)
27 | CC1=NN(c2cccc(Cl)c2)C(=O)C1 | 81% (active)
28 | CC(=O)OCc1ccc(O)c(C=O)c1 | 16% (inactive)
29 | Cc1ccc2ccc3cccc4ccc1c2c34 | -1% (inactive)
30 | Cc1nc(-[n+]2nc(-c3ccncc3)nn2-c2ccccc2)sc1C | 1% (inactive)
31 | C(CCSC1=NCCN1)CSC1=NCCN1 (tested in a mixture with another compound) | 59% (inactive)
32 | CCCCCCCCCCC(=O)Cl | 100% (active)
33 | COC1C=COC2(C)Oc3c(C)c(O)c4c(c3C2=O)/C(=N/C2CCC(O)OC2C)C=C(NC(=O)/C(C)=C\C(=O)C2CC2C(O)C(C)C(O)C(C)C(OC(C)=O)C1C)C4=O (stereo not given) | -16% (inactive)
34 | S=c1[nH]nc(Nc2ccc(Cl)cc2)s1 | -150% (inactive)
35 | O=C1CSC(/C=C/c2ccccc2)N1c1ccc(-c2ccc(-n3c(-c4ccccc4)nc4ccccc4c3=O)cc2)cc1 (stereo not given) | -9% (inactive)
36 | O=C1C=CC(=O)N1c1ccc2c(c1)Cc1cc(NC(=O)C(F)(F)F)ccc1-2 | 52% (inactive)
37 | Brc1ccc(-c2cc3c(cc2C2SCCS2)OCO3)cc1 | -19% (inactive)
38 | Oc1ccc2ccccc2c1C(c1ccc(Cl)cc1)c1c(O)ccc2ccccc12 | 99% (active)
39 | C[CH2][Sn]([CH2]C)([O]C(=O)C(OC(C)=O)c1ccccc1)[O]C(=O)C(OC(C)=O)c1ccccc1 (stereo not given) | 13% (inactive)
40 | Cc1ccc2ccc(O)cc2c1 | -9% (inactive)
